# An excerpt weighted towards active compounds, which were near 6% of everything screened.
# D3 antag: antagonists of human D3 dopamine receptor; P35462; D3R cells, DiscoveRx beta-arrestin luminescence, antagonist mode; active compounds read low; max response, negative = inhibition, %; 360,000 tested, 2.5% active; AID 652054; in the data active = max response below about -50%; inconclusive = no clear call, values can overlap the other calls; also: % is scaled to controls: 0 for no effect and ±100 for the full control effect
#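 Cells plated overnight at 1500 cells/well, then exposed to library compounds with dopamine controls for 90 minutes at 37 degrees C. DiscoveRx reagent added for 30–60 minutes at room temperature; luminescence read, quantitative HTS format.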
# D1 antag: human D1 dopamine receptor antagonism | HEK293 TREx D1 cells, calcium flux, dopamine EC80; active compounds read low | AID 504652 | activity change, negative = inhibition, % at 10 µM | 360,000 tested, 3.2% active; in the data active = activity change below about -30%; also: % is scaled to controls: 0 for no effect and ±100 for the full control effect
# Target sequence (P21728 whole entry, looked up): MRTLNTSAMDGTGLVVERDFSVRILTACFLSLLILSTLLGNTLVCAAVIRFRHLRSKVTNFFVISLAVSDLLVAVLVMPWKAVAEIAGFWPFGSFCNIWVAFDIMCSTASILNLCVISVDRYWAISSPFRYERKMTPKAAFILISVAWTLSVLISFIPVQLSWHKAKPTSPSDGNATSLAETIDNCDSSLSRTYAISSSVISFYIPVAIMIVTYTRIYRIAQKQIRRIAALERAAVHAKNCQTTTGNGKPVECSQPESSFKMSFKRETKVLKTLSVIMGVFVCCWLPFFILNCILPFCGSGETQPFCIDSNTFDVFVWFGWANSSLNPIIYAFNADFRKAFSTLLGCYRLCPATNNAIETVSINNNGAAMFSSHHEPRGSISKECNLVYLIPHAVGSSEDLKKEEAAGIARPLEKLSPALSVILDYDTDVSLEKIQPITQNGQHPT
#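 Allosteric or orthosteric antagonism assessed as attenuation of the calcium response to EC80 dopamine, added 180 s after compound, in induced HEK293 Trex D1 cells loaded with no-wash calcium dye.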
# Chronic BCR inh: inhibitors of chronic active B-cell receptor signaling | ABC-DLBCL IkBa-CBG/CBR reporter, luminescence ratio, 4 h | Potency, µM (highest dose often 46.1 µM), for the others: at the highest dose activity change, negative = inhibition, usual class: inhibitors | 340,000 tested, 0.05% active | AID 493014; active = well fitted inhibition curve with a large enough effect in the signal ratio, with a control signal flat, not every such curve was filed as active; inconclusive = small, poorly fitted or top-dose-only effect, or effect the other way, or a change in a side signal; the % refers to the signal ratio;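 also: potency is read from the fitted curve at half-maximal effect; plate controls were basal doxycycline-induced cells for no effect and cells given 10 µM MG132 for full effect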
#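 Cell line TMD8 (human ABC DLBCL), stably expressing tet-inducible CBG68-IkBa fusion and CBR; IMDM/0.5% FBS; cpd up to 46 uM; dox induction, 4 h, 37C/5% CO2; dual luminescence; green/red ratio; MG132 control.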
# D1 potentiator: enhances dopamine response at the human D1 receptor; P21728; HEK293 TREx D1 cells, calcium flux, dopamine EC20 potentiation; potentiation, % at 10 µM; 360,000 tested, 0.036% active; in the data active = potentiation above about 30%; also: 0% is about no effect
# D1 agonist: activates the human D1 dopamine receptor. P21728. HEK293 T-REx D1 cells, calcium flux, agonist mode. activation, % at 2 µM. 360,000 tested, 1% active; in the data active = activation above about 30%; also: 0% is about no effect
#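 Agonism was scored from calcium flux recorded over 180 s (1 read/s) after pintool compound addition, following a 10-cycle baseline. Cells were inducible force-coupled HEK293 TREx D1, plated overnight at 30 C and loaded with no-wash calcium dye.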
# D3 ag: activates the human D3 dopamine receptor | P35462 | D3R DiscoveRx beta-arrestin cells, luminescence, 90 min | max activation, % | 410,000 tested, 0.58% active; in the data active = max activation above about 30%; also: 0% is about no effect
#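 Agonist mode: compounds and dopamine controls were applied to plated cells for 90 min at 37 degrees C after an overnight attachment at 1500 cells/well. Luminescent read-out followed 30 - 60 minutes at room temperature with DiscoveRx detection reagent.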
# An asterisk follows results filed as active; ? = inconclusive; . = no result given; ! = a repeat was not active.
SMILES,D3 antag,D1 antag,Chronic BCR inh,D1 potentiator,D1 agonist,D3 ag
CCc1nc2cccnc2n1-c1ccc(CC(=O)Nc2ccccc2Cl)cc1,.,-3.1,.,-2.9,4.6,0.4
CCc1ccc(NC(=O)CC2C(=O)N(c3ccccc3)C(=O)N2C(C)C)cc1 (stereo not given),.,-1.2,.,-1.3,0.3,-1.1
CCOC(=O)C1=C(COC(=O)CCOc2ccccc2C)NC(=O)NC1C (stereo not given),-65.2*,3.9,-14.7%,-7.9,1.4,-13.3
COc1cc(/C=C2\SC(=O)N(CC(=O)Nc3cccc(C)c3)C2=O)cc([N+](=O)[O-])c1O,38.8,-2.9,?,-3.9,-0.4,38.4*
N#C/C(=C/c1ccc(-c2ccc(S(=O)(=O)N3CCOCC3)cc2)o1)C(=O)NC1CC1,24.6,.,.,.,.,17.6
OC(COc1ccc(Br)cc1)CN1CCC(Cc2ccccc2)CC1 (stereo not given),?,-42.9*,-6.3%,-10.6,18.1,-13.2
Cc1ccc(Cl)c(NC(=O)COC(=O)c2ccccc2C(=O)c2ccc(Cl)c([N+](=O)[O-])c2)c1Cl,-71.1*,-16.4,?,-3.0,2.4,-22.8
COc1ccc(CCNC(=O)CSc2cn(CCNC(=O)c3cccc(C(F)(F)F)c3)c3ccccc23)cc1OC,.,3.4,.,-3.7,-0.6,7.9
Cc1ccc(CNC(=O)c2c(Nc3ccccc3C)sc(C(=O)c3ccc(F)cc3)c2N)cc1,.,19.5,22.4µM*,-0.6,20.2,0.4
CCN1CCN(c2cc(C)c3cc(NC(=O)c4cccnc4Cl)ccc3n2)CC1,-12.8,-10.9,3.1%,1.2,-0.4,-3.2
Cc1ccc(C)c(C(=O)COC(=O)CCN2C(=O)C3C4CCC(C4)C3C2=O)c1 (stereo not given),11.4,-45.0*,3.9%,-6.7,2.5,9.4
CCCC(C)C(=O)Nc1ccc(Cl)cn1 (stereo not given),-8.4,-34.3*,3.1%,-1.9,0.2,1.3
O=C(NC(=S)Nc1ccccc1)c1cc(-c2ccccc2)nc2ccccc12,-125.1*,13.9,4.3%,-0.5,3.7,-8.8
Cc1ccc(Cn2c(C)c(CNC(C)c3ccccc3)c(C(=O)O)c2C)cc1 (stereo not given),.,15.4,.,0.2,3.4,4.9
[C-]#[N+][C@H](O[C@@H]1O[C@H](CO)[C@@H](O)[C@H](O)[C@H]1O)c1ccccc1,-1.3,.,.,.,.,-17.9
COc1ccc(C(CNC(=O)CNC(=O)c2cccc(C)c2)N2CCCCC2)cc1 (stereo not given),-51.7*,.,.,.,.,-27.4
S=C(NCc1ccc(Cl)cc1)NC1CCN(Cc2ccccc2)CC1,-65.9*,.,?,-10.4,22.2,-15.6
CCC(C)NC(=O)c1cc(CC(C)C)on1 (stereo not given),8.5,-30.4*,?,0.6,1.7,-3.0
Cc1ccc(CNC(=O)C(CC(C)C)NS(=O)(=O)c2ccc3c(c2)oc(=O)n3C)cc1 (stereo not given),.,-4.9,.,-2.2,5.8,-5.8
CC(C)c1cc(NCCOCCO)n2c(nc3ccccc32)c1C#N,-13.9,4.5,?,-0.5,-1.1,-3.9
S=C(Nc1ccccc1Cl)N(CCCN1CCOCC1)Cc1ccccn1,-4.0,-8.2,4.3%,3.8,-0.2,-1.4
Cc1ccc(-n2c(=O)c3cccnc3n2CC(=O)NCc2ccc(Cl)cc2)cc1,.,-4.4,.,0.5,1.2,15.0
Nc1c(C(=O)c2ccccc2)sc2nsc(SCCN3CCOCC3)c12,-8.9,-42.2*,-0.5%,4.0,194.4*,6.5
O=C(Nc1cccc(-c2cn3ccccc3n2)c1)c1cc2ccccc2oc1=O,-19.1,-35.3*,?,3.1,0.0,-13.3
CCn1c(C)cc(/C=C2/SC(=O)N(CC(=O)N3CCCC3)C2=O)c1C,2.6,-11.3,?,-7.7,-0.9,1.2
CCOc1cc(/C=C2\CCCc3c2nc2ccccc2c3C(=O)O)ccc1OC,14.0,-6.1,1.2%,17.9,411.2*,-10.8
O=C(NCc1cccc(Cl)c1)c1ccc2c(Cl)c3c(nc2c1)CCCC3,.,5.0,.,4.5,4.3,-6.1
CN(C)CC#CCC(O)(c1ccccc1)c1ccccc1,12.2,-10.5,-0.3%,-7.7,1.9,-9.0
N/C(Cc1cccc2ccccc12)=N\OC(=O)c1cccs1,-75.6*,-2.3,1.9%,-4.1,2.5,-3.4

# Bioassay records (PubChem)
